ALR H2O2 inh: inhibitors of human sulfhydryl oxidase ALR | inhibition, % (concentration not given with the values) | P55789 | 290,000 compounds, 3.8% hits | purified ALR, DTT oxidation, H2O2 HRP-luminol luminescence | AID 485317;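 active = mean replicate inhibition above about 79%, with every replicate also reaching it, limit read from the data; inconclusive = only one of the two criteria met; inactive = mean below limit and not every replicate reaching it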
Target sequence (P55789 whole entry, looked up): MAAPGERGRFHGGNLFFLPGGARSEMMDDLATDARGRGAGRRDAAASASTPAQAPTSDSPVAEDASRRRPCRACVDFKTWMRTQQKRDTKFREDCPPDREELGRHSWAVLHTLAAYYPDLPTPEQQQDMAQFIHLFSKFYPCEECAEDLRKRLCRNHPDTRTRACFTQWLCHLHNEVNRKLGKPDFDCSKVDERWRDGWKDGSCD
IDE inh: inhibitors of human insulin-degrading enzyme in cells | P14735 | HEK cells, FAbetaB cleavage, fluorescence polarization | inhibition, % at 5.59 µM | 320,000 compounds, 0.41% hits | AID 434962;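 active = percent inhibition above the average of all tested compounds plus 3 SD, set per screening campaign, cut at about 16% in these data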;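 also: IDE supplied by intact live HEK cells; FP after avidin binding of uncleaved biotin substrate so inhibition keeps polarization high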
CaV13 FRET inh: Primary screen for inhibitors of IQ motif and Ca2+-dependent inactivation inhibitor domain binding in CACNA1D, Förster resonance energy transfer in living cells, …. 340,000 compounds, 0.098% hits. HEK cells, CFP/YFP FRET ICDI-IQ, plate reader, 10 min; percent FRET-ratio fall versus neutral wells. AID 743397. inhibition, % at 12.3 µM;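 active = mean replicate inhibition of at least 30% and at least 1% of replicates passing that level; inconclusive = only one of the two criteria is met; inactive = neither criterion is met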
PfM18AAP inh-1: PfM18AAP enzyme inhibition; recombinant PfM18AAP, H-Glu-NHMec fluorogenic cleavage; inhibition, % at 7.35 µM; 290,000 compounds, 1.2% hits; AID 1822;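 active = inhibition above the campaign mean inhibition over all tested compounds plus 3 SD, cut at about 28% in these data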
IDE cell activ: activators of human insulin-degrading enzyme in cells | AID 493087 | 340,000 compounds, 0.073% hits | P14735 | activation, % at 5.96 µM | HEK cells, FAbeta-B cleavage, fluorescence polarization; 0% vehicle, 100% cell-free pure enzyme wells;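 active = activation above the mean of all tested compounds plus 3 SD, set per screening campaign, cut at about 17% in these data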
PolyA inhibitor: inhibitors of polyadenylation in S. cerevisiae; S. cerevisiae SKY197-pL101 polyadenylation reporter, beta-gal luminescence; efflux-impaired pdr1/pdr3 knockout yeast; score 100 = 6 SD above DMSO; activity score, % at 12 µM; 300,000 compounds, 0.02% hits; AID 1875;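 active = lowest replicate activity score at least 50, where 100 means six control SD above control mean; inconclusive = lowest score under 50 but half or more replicates reach 50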;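 also: yeast exposed to compound for 9 h at 30 °C; higher score means more reporter readthrough which indicates perturbed polyadenylation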
PfM18AAP inh-2: PfM18AAP inhibition, confirmation; recombinant PfM18AAP, H-Glu-NHMec fluorogenic cleavage; inhibition, % at 7.35 µM; 2,400 compounds, 28% hits; shares compounds with PfM18AAP inh-1;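 active = mean inhibition over replicate wells above the hit cutoff set for the earlier primary screen, cut at about 29% in these data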
CTSL1 counter: Cathepsin L (human) inhibition, confirmation. shares compounds with PfM18AAP inh-1. purified cathepsin L1, Z-Leu-Arg-MCA fluorescence. inhibition, % at 5.96 µM. 2,400 tested, under 10 active;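 active = average inhibition across replicates above the hit cutoff set in the earlier primary screen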
Target sequence (P07711 whole entry, looked up): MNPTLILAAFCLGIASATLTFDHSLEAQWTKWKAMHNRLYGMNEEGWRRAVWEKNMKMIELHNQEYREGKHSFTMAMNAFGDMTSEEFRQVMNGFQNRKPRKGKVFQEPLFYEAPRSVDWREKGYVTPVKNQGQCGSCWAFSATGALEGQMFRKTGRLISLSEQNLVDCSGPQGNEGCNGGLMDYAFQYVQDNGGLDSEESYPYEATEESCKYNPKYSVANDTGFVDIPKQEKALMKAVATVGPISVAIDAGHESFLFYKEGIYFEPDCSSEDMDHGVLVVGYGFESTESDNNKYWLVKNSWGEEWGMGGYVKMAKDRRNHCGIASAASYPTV
IDE cell inh cf: confirmation of human insulin-degrading enzyme inhibitors in cells; shares compounds with IDE inh; HEK cells, FAbetaB cleavage, fluorescence polarization; inhibition, % at 5.59 µM; 1,200 compounds, 51% hits; AID 435028;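 active = mean inhibition across triplicate wells above the cutoff set by the earlier primary insulin-degrading enzyme screen, cut at about 16% in these data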
HEK293 tox: kills HEK cells in IDE inhibitor counter-screen; shares compounds with IDE inh; HEK293 cytotoxicity, ATP luminescence; inhibition, % at 5.59 µM; 1,200 compounds, 28% hits; AID 449730; in the data active = inhibition above about 22%
Each line names hits and unclear results; the compound was inactive in the other large screens (follow-up assays come after a bar, where shown). Hits are enriched below; roughly 4.1% of the tested compounds scored in any of these assays.

N/N=C1\CCCc2c1[nH]c1ccc([N+](=O)[O-])cc21	none (no result: ALR H2O2 inh, IDE cell activ)
Cc1ccc(S(=O)(=O)c2nc(Nc3ccccc3C#N)sc2Cl)cc1	none
Cc1ccc(NC(=O)CSc2nc(=O)n(CCCN(C)C)c3c2CCC3)c(C)c1	none (no result: PfM18AAP inh-1)
CCOc1ccc(NC(=O)COC(=O)CCCc2c[nH]c3ccccc23)cc1	none
Cc1ccc(OCc2n[nH]c(=S)n2-c2ccc(Cl)cc2)cc1	none (no result: ALR H2O2 inh)
O=C(CSc1ccc(Br)cc1)NCC1(N2CCCCC2)CCCCC1	none (no result: ALR H2O2 inh, IDE inh, PfM18AAP inh-1, PolyA inhibitor)
Cc1cc(/C=C2\SC(=O)N(C)C2=O)c(C)n1-c1ccc(S(N)(=O)=O)cc1	none
CSc1nnc(-c2sc(-c3ccccc3)nc2C)n1C	none
CCN(CCCNC(=O)CCCN1C(=O)COc2ccc(C)cc21)c1cccc(C)c1	ALR H2O2 inh 98
S=c1nc[nH]c2c1ncn2C1CCCC1	none (no result: IDE inh) | PfM18AAP inh-2 inactive | CTSL1 counter inactive
O=c1c2ccccc2sn1-c1ccc(S(=O)(=O)N2CCCC2)cc1	IDE inh 38.0, PfM18AAP inh-1 33.1 (no result: CaV13 FRET inh) | PfM18AAP inh-2 inactive | CTSL1 counter inactive | IDE cell inh cf inactive | HEK293 tox inactive
Cc1cc(/C=C2\SC(=O)N(C)C2=O)c(C)n1-c1ccc(O)cc1	PfM18AAP inh-1 33.0 | PfM18AAP inh-2 inactive | CTSL1 counter inactive
Cc1ccc(S(=O)(=O)N/N=C\c2cn(CC(N)=O)c3ccccc23)cc1C	none
O=C(CN1CCN(c2ccc(O)cc2)CC1)N1CCc2ccccc21	ALR H2O2 inh 80, PfM18AAP inh-1 42 | PfM18AAP inh-2 inactive | CTSL1 counter inactive
COc1ccccc1C1C2=C(N=c3s/c(=C/c4cccc(OCC(=O)O)c4)c(=O)n31)c1ccccc1CC2 (stereo not drawn)	PfM18AAP inh-1 36 (no result: PolyA inhibitor) | PfM18AAP inh-2 inactive | CTSL1 counter inactive
C[C@@H]1CN([C@H](C)CO)C(=O)CCCn2nncc2CO[C@H]1CN(C)Cc1ccncc1	none (no result: ALR H2O2 inh, IDE inh, PfM18AAP inh-1, IDE cell activ, PolyA inhibitor)
Cc1cccc(NC(=S)NCCc2ccccc2)c1C	none
Cc1ccccc1-n1sc2cc(F)ccc2c1=O	IDE inh 72.0, PfM18AAP inh-1 69.5 (no result: ALR H2O2 inh, PolyA inhibitor) | PfM18AAP inh-2 64.2 | CTSL1 counter inactive | IDE cell inh cf 16.8 | HEK293 tox 80.5
Fc1ccccc1C1CC(c2ccco2)=Nc2ccccc2S1 (stereo not drawn)	none
Cc1cccc(NC(=S)NC2CCCCC2)n1	PfM18AAP inh-1 36 | PfM18AAP inh-2 inactive | CTSL1 counter inactive
CC(OC(=O)Cc1n[nH]c(=O)c2ccccc12)C(=O)Nc1ccc(F)cc1 (stereo not drawn)	PolyA inhibitor inconclusive (no result: PfM18AAP inh-1)
Oc1ccc(O)c(Cc2nc3ccccc3[nH]2)c1	PfM18AAP inh-1 44 | PfM18AAP inh-2 71 | CTSL1 counter inactive
Cc1ccc(-c2cnc3ccccc3n2)cc1C	none
CC(=O)c1cc(C(=O)c2ccccc2)sc1Nc1ccccc1	none
COc1ccc2nc(Nc3sc4c(c3C(N)=O)CCCC4)sc2c1	IDE inh 19.6, PfM18AAP inh-1 42.2 (no result: PolyA inhibitor) | PfM18AAP inh-2 inactive | CTSL1 counter inactive | IDE cell inh cf inactive | HEK293 tox inactive
O=c1c2ccccc2sn1-c1ccccc1	IDE inh 64.5, PfM18AAP inh-1 56.3 | PfM18AAP inh-2 51.6 | CTSL1 counter inactive | IDE cell inh cf 32.0 | HEK293 tox 97.7
Oc1ccc(/C=N/Nc2cc(N3CCCC3)nc(N3CCCC3)n2)cc1O	ALR H2O2 inh 90.1, PfM18AAP inh-1 40.4 | PfM18AAP inh-2 inactive | CTSL1 counter inactive
CCOC(=O)COc1ccc2c(C#N)c3ccccn3c2c1	none (no result: ALR H2O2 inh, IDE inh)
CCOC(=O)C1CCN(c2c(NCCN(CC)c3ccccc3)c(=O)c2=O)CC1	ALR H2O2 inh 98
COc1cc(/C=C2/C(=O)ON=C2C)cc(Cl)c1O	ALR H2O2 inh 90.8, PfM18AAP inh-1 32.3 | PfM18AAP inh-2 inactive | CTSL1 counter inactive
CN(C)S(=O)(=O)c1cccc(-n2sc3ccccc3c2=O)c1	IDE inh 94.0, PfM18AAP inh-1 43.4 (no result: ALR H2O2 inh, PolyA inhibitor) | PfM18AAP inh-2 42.6 | CTSL1 counter inactive | IDE cell inh cf 30.9 | HEK293 tox 51.8
CCc1nnc(NC(=O)CSc2nnc(Cc3ccc(OC)cc3)o2)s1	PfM18AAP inh-1 41 | PfM18AAP inh-2 inactive | CTSL1 counter inactive
COc1ccc(O)c(C(=O)c2cnn(C(=O)c3cccc(S(=O)(=O)N(C)C)c3)c2)c1	none (no result: PfM18AAP inh-1, PolyA inhibitor)
C=CCSc1nc2sc3c(c2c(=O)n1-c1ccc(C)cc1)CCN(C)C3	none (no result: IDE inh)
Cc1ccc(-n2sc3ccccc3c2=O)cc1S(=O)(=O)N1CCCCC1	IDE inh 82.9, PfM18AAP inh-1 39.9 (no result: ALR H2O2 inh) | PfM18AAP inh-2 66.2 | CTSL1 counter inactive | IDE cell inh cf 25.4 | HEK293 tox inactive
Cc1ccc(NC2=NCC(=O)N2C2CCCC2)c(C)c1	none
N#C/C(=C\c1ccc(O)c(O)c1)C(=O)NCCCc1ccccc1	IDE inh 28.7, PfM18AAP inh-1 33.9 (no result: ALR H2O2 inh) | PfM18AAP inh-2 inactive | CTSL1 counter inactive | IDE cell inh cf 38.2 | HEK293 tox inactive
COc1cccc(-c2cc(C(=O)Nn3cnnc3)c3ccccc3n2)c1	PfM18AAP inh-1 64 | PfM18AAP inh-2 62 | CTSL1 counter inactive
O=C(O)c1ccc(Nc2nc3c(s2)CCCC3)cc1	none
CCOC(=O)N1CCC(Nc2c(NCCN3CCN(Cc4ccccc4)CC3)c(=O)c2=O)CC1	none
O=C(C1=NN[C@@H]2C(=O)N(Cc3ccccc3)C(=O)[C@H]12)c1ccc([N+](=O)[O-])cc1	PfM18AAP inh-1 42 (no result: ALR H2O2 inh) | PfM18AAP inh-2 inactive | CTSL1 counter inactive
O=C(NCc1n[nH]c(=S)n1-c1cccc(C(F)(F)F)c1)c1ccco1	PfM18AAP inh-1 34 | PfM18AAP inh-2 inactive | CTSL1 counter inactive
CCC(=O)NNc1nc2c(Cl)cccc2s1	PfM18AAP inh-1 33 | PfM18AAP inh-2 inactive | CTSL1 counter inactive
COc1ccc(/C(=N\Nc2ccccc2C(=O)O)c2ccccc2)cc1	ALR H2O2 inh 99, PfM18AAP inh-1 38 | PfM18AAP inh-2 inactive | CTSL1 counter inactive
Nc1cc(C(=O)O)ccc1Nc1ccccc1	PfM18AAP inh-1 54 (no result: ALR H2O2 inh) | PfM18AAP inh-2 inactive | CTSL1 counter inactive

Screening data deposited in PubChem BioAssay by several laboratories.
